The test system of assay [1] is Plasmodium falciparum Sir2 (PF13_0152, Sir2A). The assay is described as follows: Plasmodium falciparum Sir2A binding compounds – biochemical, small-molecule microarray, 635 nm fluorescence, primary screen (AID 1098).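 Also: score merges spot fluorescence intensity with its signal-to-noise ratio.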 The conditions noted are these: fluorescence 635 nm, higher = more signal.
Assay [2] can be described thus: probe aDKK1 binding to arrayed compounds – biochemical, biotinylated probe, 635/667 nm fluorescence, primary screen (AID 1099).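 Also: score merges 667nm spot fluorescence with signal to noise across triplicate slides; reference of the scale not given here.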 Particulars: small-molecule microarray, higher = more signal.
Assay [3] is described as follows: probe aCHRDL2 binding to arrayed compounds – biochemical, biotinylated probe, 635/667 nm fluorescence, primary screen (AID 1100). Particulars: small-molecule microarray, higher = more signal.
The nature of assay [4]: change in splice reporter luminescence, either direction, cell-based, HEK293, spliceosome inhibition project, primary screen (AID 1101).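 Also: HEK293 cells carrying a splicing-competent luciferase reporter gene; test concentration not given here.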 Particulars: HEK293 splicing luciferase reporter, 24 h, higher = more signal, called active from +8 up or from −8 down. A general note: In a reporter assay the amount or activity of a reporter protein is the signal.
Assay [5] addresses Fibroblast growth factor 10 (Homo sapiens) (UniProt O15520). The assay is described as follows: compounds binding fibroblast growth factor 10 – biochemical, small-molecule microarray, 635 nm fluorescence, primary screen (AID 1102). Particulars: FGF10 binding, fluorescence 635 nm, higher = more signal.
Assay [6] relates to glycogen synthase kinase-3 (GSK3A per assay name; protocol says GSK3B). The assay is described as follows: compounds binding glycogen synthase kinase-3 – biochemical, small-molecule microarray, 635 nm fluorescence, GSK3A, primary screen (AID 1103). Also: the record names both GSK3A and GSK3B. The conditions noted are these: fluorescence 635 nm, higher = more signal.
Assay [7] addresses Epidermal growth factor receptor (Homo sapiens) (UniProt P00533). The assay is described as follows: compounds binding epidermal growth factor receptor – biochemical, small-molecule microarray, 635 nm fluorescence, primary screen (AID 1104).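 Also: score merges 667 nm emission intensity with spot signal to noise over triplicate slides.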 Particulars: EGFR binding, higher = more signal.
Assay [8] concerns the target Follistatin-related protein 3 (Homo sapiens) (UniProt O95633). The experiment in a line: compounds binding follistatin-related protein 3 – biochemical, small-molecule microarray, 635 nm fluorescence, primary screen (AID 1105).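 Also: score merges emission near 667 nm and signal to noise per printed spot across three slides.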 Particulars: FSTL3 binding, higher = more signal.
Assay [9] has as its target Dickkopf-related protein 1 (Homo sapiens) (UniProt O94907). The assay is described as follows: small molecules binding DKK1 protein – biochemical, small-molecule microarray, 635 nm fluorescence scan, primary screen (AID 1106).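 Also: score merges emission near 667 nm with signal to noise over three replicate slides.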 The conditions noted are these: higher = more signal.
For assay [10], the system named is Inhibin beta A chain (activin A). The experiment in a line: small molecules binding activin A – biochemical, small-molecule microarray, 635 nm fluorescence scan, primary screen (AID 1107).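 Also: mouse activin A protein probed at 4.33 µg/mL on printed slides; score merges bound-protein fluorescence near 667 nm with spot signal-to-noise.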 The conditions noted are these: INHBA, higher = more signal.

The source made the active and inactive calls.

Chain of Dickkopf-related protein 1 (Homo sapiens) (O94907 whole entry, looked up): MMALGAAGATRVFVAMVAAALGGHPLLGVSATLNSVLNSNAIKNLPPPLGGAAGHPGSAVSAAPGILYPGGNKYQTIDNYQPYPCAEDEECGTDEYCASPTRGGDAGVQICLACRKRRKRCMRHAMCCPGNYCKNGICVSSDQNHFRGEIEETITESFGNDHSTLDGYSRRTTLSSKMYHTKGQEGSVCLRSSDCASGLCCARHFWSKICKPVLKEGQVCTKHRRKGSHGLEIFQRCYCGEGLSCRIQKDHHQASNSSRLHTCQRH
Chain of Follistatin-related protein 3 (Homo sapiens) (O95633 whole entry, looked up): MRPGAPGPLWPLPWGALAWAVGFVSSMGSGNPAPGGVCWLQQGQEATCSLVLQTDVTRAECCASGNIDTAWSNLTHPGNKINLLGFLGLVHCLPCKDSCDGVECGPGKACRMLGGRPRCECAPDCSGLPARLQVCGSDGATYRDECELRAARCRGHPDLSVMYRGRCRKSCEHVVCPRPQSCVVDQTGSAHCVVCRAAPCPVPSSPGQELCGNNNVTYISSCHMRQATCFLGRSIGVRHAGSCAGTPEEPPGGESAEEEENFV
Chain of Fibroblast growth factor 10 (Homo sapiens) (O15520 whole entry, looked up): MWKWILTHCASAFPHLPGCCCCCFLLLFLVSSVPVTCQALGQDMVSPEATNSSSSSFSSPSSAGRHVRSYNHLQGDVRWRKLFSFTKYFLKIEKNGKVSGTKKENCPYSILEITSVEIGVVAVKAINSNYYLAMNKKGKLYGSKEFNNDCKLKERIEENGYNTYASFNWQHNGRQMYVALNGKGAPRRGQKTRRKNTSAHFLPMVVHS
Chain of Epidermal growth factor receptor (Homo sapiens) (P00533 whole entry, looked up): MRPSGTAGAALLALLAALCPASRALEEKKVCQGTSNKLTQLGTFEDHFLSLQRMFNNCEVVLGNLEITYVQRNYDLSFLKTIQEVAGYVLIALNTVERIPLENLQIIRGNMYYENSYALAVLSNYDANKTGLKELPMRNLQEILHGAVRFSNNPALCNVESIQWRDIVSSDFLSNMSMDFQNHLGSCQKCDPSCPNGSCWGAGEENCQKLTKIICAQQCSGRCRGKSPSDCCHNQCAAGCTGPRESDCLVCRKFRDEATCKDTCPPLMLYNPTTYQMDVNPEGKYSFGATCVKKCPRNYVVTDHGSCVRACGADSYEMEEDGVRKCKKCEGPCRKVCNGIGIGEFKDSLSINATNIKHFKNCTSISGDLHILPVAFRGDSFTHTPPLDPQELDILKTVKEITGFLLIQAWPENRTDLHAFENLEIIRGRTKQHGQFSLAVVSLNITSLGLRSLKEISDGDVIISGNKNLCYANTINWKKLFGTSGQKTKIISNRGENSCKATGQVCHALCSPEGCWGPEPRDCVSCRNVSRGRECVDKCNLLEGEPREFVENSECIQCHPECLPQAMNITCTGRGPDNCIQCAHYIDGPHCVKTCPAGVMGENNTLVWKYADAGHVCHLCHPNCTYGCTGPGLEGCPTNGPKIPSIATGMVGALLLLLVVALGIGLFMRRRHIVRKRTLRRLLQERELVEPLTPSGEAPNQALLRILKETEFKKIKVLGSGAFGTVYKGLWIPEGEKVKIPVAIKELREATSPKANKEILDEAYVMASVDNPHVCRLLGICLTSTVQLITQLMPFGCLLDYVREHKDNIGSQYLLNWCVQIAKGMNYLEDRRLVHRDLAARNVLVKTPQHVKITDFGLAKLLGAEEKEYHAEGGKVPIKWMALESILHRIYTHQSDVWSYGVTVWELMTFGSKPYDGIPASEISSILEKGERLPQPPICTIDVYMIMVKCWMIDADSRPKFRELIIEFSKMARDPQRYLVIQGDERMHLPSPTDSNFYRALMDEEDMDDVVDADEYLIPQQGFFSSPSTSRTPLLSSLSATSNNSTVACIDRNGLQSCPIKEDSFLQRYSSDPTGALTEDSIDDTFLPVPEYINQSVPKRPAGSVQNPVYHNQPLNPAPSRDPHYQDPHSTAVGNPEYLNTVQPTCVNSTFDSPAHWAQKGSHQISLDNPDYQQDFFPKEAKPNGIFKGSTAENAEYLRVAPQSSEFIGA

Consider `COc1ccc(C(O)C2C=CC3C(=O)N(c4ccccc4)C(=O)C3N2Nc2ccc(C#N)cc2)c2ccccc12` (stereo not given), for which the composite z-score in assay [1] was 1.2; in assay [2], 0.585; in [3] it was 0.917; in [5], 0.581; in assay [6], 0.811; in assay [7], -0.0239. The composite z-score in [8] stood at 0.733; in [9], 0.138; in [10], 0.675. Also, the z-score in [4] is 1.8 (inactive).
As to `CN(C)CCCNC(=O)[C@@]1(c2ccc([N+](=O)[O-])cc2)CC(=O)N(CC23CC4CC(CC(C4)C2)C3)[C@@H]1c1ccc(CO)cc1`, the composite z-score in assay [1] is 1.72; in assay [2] it was 0.774; in assay [3] it was 0.811; in assay [5] it was 0.239; in assay [6], 1.32; in [7], 0.201. Moreover, the composite z-score in assay [8] came to 0.996; in assay [9], 0.54; in [10], 1.14. The z-score in [4] was -0.102 (inactive).
For the compound `CCCc1cccc(=O)o1`, the composite z-score in assay [1] is 0.521; in assay [2], -0.161; in assay [3] it was -0.401; in assay [5], 0.215; in [6], 1.04; in assay [7], -0.21. Also, the composite z-score was found to be 0.182 in [8], 0.646 in [9] and 1.06 in assay [10]. In addition, in assay [4], the z-score was -0.396 (inactive).
For the compound `O=C(O)[C@H](Cc1ccccc1)n1cc(-c2ccccn2)nn1`, the composite z-score in assay [1] is -0.0726; in [2], -0.22; in assay [3], -0.323; in assay [5], 0.3; in assay [6] it was 0.507; in assay [7] it was 0.211. Further, the composite z-score in assay [8] was 0.333; in [9], 0.227; in assay [10], 0.325. In addition, the z-score in assay [4] is -0.27 (inactive).
With `O=C(O)[C@H]1C[C@H]2C(=O)N3CCC[C@H]3C(=O)N2[C@H]1c1cccc(OCCO)c1`, the composite z-score in assay [1] turned out to be 1.6; in assay [2], 0.0484; in [3], 0.0998; in assay [5], 0.262; in assay [6], 0.486; in assay [7], 0.0626. Also, the composite z-score in assay [8] was 0.384; in [9], 0.884; in assay [10], -0.0254. For the same compound, in [4], the z-score is -0.184 (inactive).
As to `C=CC[C@@]1(C(=O)O)N=C(c2ccc(OCCCO)cc2)O[C@@H]1c1ccccc1`, the composite z-score in assay [1] is 1.96; in assay [2], -0.2; in assay [3], 0.584; in assay [5] it was -0.21; in assay [6], 1.06; in [7], -1.9. For the same compound, the composite z-score is -1.15 in assay [8], -0.659 in assay [9] and -0.361 in assay [10]. Also, the z-score in assay [4] was -0.701 (inactive).
`CCCC[C@@H]1C[C@H]1[C@@H](NC(=O)c1ccccc1)c1ccc(Cl)cc1`: the composite z-score in assay [1] is -1.24; in [2], 0.15; in [3], 1.01; in assay [5] it was -1.38; in assay [6] it was -1.78; in assay [7], -1.77. Besides, the composite z-score is -2.35 in assay [8], -1.36 in [9] and 0.39 in assay [10]. In addition, the z-score in assay [4] is -1.93 (inactive).
In the case of `O=C1NC(=O)C2C1C=CC(C(O)c1c(F)cccc1Cl)N2Nc1ccccn1` (stereo not given), the composite z-score came to 0.419 in [1]; 0.282 in [2]; 0.171 in assay [3]; 0.48 in [5]; 0.198 in assay [6]; 0.409 in assay [7]. Further, the results for the composite z-score in assay [8], in [9] and in assay [10] were 0.262, 0.465 and 1.13, respectively. In addition, in assay [4], the z-score was 0.824 (inactive).
For the compound `CC(=O)n1cc(C(O)C2C=CC3C(=O)N(Cc4ccccc4)C(=O)C3N2n2cnnc2)c2ccccc21` (stereo not given), the composite z-score in assay [1] was 1.17; in [2] it was -0.0358; in [3] it was 0.205; in [5], -0.167; in [6] it was -0.243; in assay [7] it was -0.0707. The composite z-score worked out at 0.19 in assay [8], 0.12 in assay [9] and 0.713 in assay [10]. Moreover, the z-score in assay [4] was 0.108 (inactive).
With `NC(=O)NCC#Cc1ccc2c(c1)[C@]1(C(=O)N2)[C@H](c2ccc(O)cc2)N2[C@H](c3ccccc3)[C@H](c3ccccc3)OC(=O)[C@H]2[C@@H]1C(=O)Nc1nc2ccccc2s1`, the composite z-score in assay [1] worked out at 0.836; in [2], 0.645; in [3] it was 0.985; in assay [5], 1.25; in [6], 0.0394; in assay [7], 0.581. The composite z-score was found to be 1.05 in assay [8], 0.666 in assay [9] and 1.17 in assay [10]. Also, the z-score in [4] is 1.11 (inactive).
Take `CC(CO)N1C(=O)[C@@H]2C3C(=O)OCCC/C=C\[C@H]3OC23C=CCN(Cn2nnc4ccccc42)C(=O)[C@@H]13` (stereo not given in full): the composite z-score is 1.82 in assay [1]; -0.0595 in assay [2]; -0.102 in [3]; -0.134 in assay [5]; -0.527 in [6]; -0.718 in assay [7]. Moreover, the values for the composite z-score in assay [8], in assay [9] and in assay [10] were -0.474, -0.361 and 0.339, respectively. The z-score in assay [4] is -0.411 (inactive).
Regarding `CC(C)(C)OC(=O)CC[C@]1(C(=O)O)N=C(c2ccc(OCCCO)cc2)O[C@H]1c1ccccc1CN=[N+]=[N-]`, the composite z-score in assay [1] is 0.814; in [2], 0.905; in [3], 0.764; in assay [5], 0.253; in [6], -0.138; in assay [7], -0.554. For the same compound, the composite z-score in assay [8] is -0.507; in assay [9] it was -0.134; in assay [10] it was 0.923. Moreover, the z-score in [4] is 0.325 (inactive).
`CCCCC(=C=CC[C@@H](O)c1ccc(OCCO)cc1)C[C@@H](O)COCc1ccccc1`: the composite z-score in assay [1] was 1.27; in assay [2], -0.338; in assay [3] it was -0.212; in assay [5], 1.01; in [6], -0.0016; in [7], -0.3. Moreover, the results for the composite z-score in assay [8], in [9] and in assay [10] were 0.245, 0.111 and 0.856, respectively. Besides, in [4], the z-score was -0.784 (inactive).
With `COc1ccc(NC(=O)O[C@H]2[C@H](OC(=O)Nc3ccc4c(c3)OCO4)[C@@H](OC(=O)Nc3ccc4c(c3)OCO4)[C@@H](OC)O[C@@H]2CO)cc1`, the composite z-score in [1] came out at 1.61; in [2] it was 0.0898; in assay [3], 0.0398; in assay [5], 1.11; in assay [6] it was 1.29; in [7] it was 0.0699. Moreover, the composite z-score in assay [8] stood at 0.516; in [9], 0.0542; in assay [10] it was 0.774. Besides, in assay [4], the z-score was 1.27 (inactive).
`COc1ccc([Si](C)(C)[C@@H]2[C@@H](CCO)O[C@]3(C(=O)N(Cc4cccc(N5C(=O)c6cccc7cccc5c67)c4)c4ccccc43)[C@H]2C)cc1`: the composite z-score in [1] was 0.187; in assay [2] it was 0.0019; in [3], 0.466; in assay [5] it was 0.454; in [6], -0.0664; in assay [7] it was -0.491. Further, the composite z-score in assay [8] is -0.339; in [9] it was -0.411; in assay [10], -0.0335. For the same compound, the z-score in assay [4] was -0.665 (inactive).

For the origin of these results see PubChem BioAssay.
